Screening data: PubChem BioAssay, National Center for Advancing Translational Sciences (NCATS)
In the library only some 2.6% were active in any assay of this set; here they are far more common.
Cruzain inh Det – inhibitors of Trypanosoma cruzi cruzain with detergent. purified cruzain, Z-FR-AMC fluorescence, 0.01% Triton. Potency, µM, usual class: inhibitors. hit rate 0.43% among 200,000; also: nearly all actives have a fitted effect of over 40% in size
Target sequence (P25779 123-467 limits assumed): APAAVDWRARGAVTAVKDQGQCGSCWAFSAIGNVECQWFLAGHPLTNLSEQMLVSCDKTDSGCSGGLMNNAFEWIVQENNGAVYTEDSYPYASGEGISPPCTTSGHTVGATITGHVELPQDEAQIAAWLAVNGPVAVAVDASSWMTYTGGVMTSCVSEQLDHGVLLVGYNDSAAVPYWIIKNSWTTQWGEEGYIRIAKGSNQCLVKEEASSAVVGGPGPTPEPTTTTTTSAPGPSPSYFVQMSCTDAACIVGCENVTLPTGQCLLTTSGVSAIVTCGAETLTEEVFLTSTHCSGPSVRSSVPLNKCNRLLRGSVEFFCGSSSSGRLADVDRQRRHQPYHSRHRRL
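Detergent-containing run (0.01% Triton X-100) in acetate buffer pH 5.5 with 5 mM DTT: enzyme at 1.5 nM final, 15 min compound preincubation at room temperature, then 2 uM Z-FR-AMC substrate. Activity taken as 60 s fluorescence increase at 360/450 nm.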
Cruzain inh noDet – inhibitors of Trypanosoma cruzi cruzain without detergent. P25779. Potency, µM, hits mostly inhibitors. hit rate 2.3% among 200,000. purified cruzain, Z-FR-AMC fluorescence, no detergent; also: nearly all actives have a fitted effect of over 40% in size
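Detergent-free condition (0.00005% Triton X-100) in acetate buffer pH 5.5 with DTT. 1.5 nM enzyme and compound were pre-mixed 15 min, then 2 uM Z-FR-AMC substrate added; reaction progress from fluorescence change between first and third reads (60 s).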
Each line names hits and unclear results; the compound was inactive in the other large screens. Calls follow the shape of the dose curve; as a rule, active = well fitted curve in the direction sought with a large enough effect; inconclusive = small, poorly fitted or top-dose-only effect, or another doubt; inactive = no such curve, though single readings can be large; an effect the other way counts as inactive or inconclusive.

CC(=O)c1cc(C(=O)Nc2cccc(C)c2)c2ccccn12	none
N=c1ccn2c(n1)O[C@H]1[C@@H](O)[C@@H](CO)O[C@H]12	none
CC1Cc2ccccc2N1Cc1cc(=O)n2ccsc2n1 (configuration not stated)	Cruzain inh noDet inconclusive
Cc1noc2ncnc(N3CCCC(C(=O)Nc4cccc(C(F)(F)F)c4)C3)c12 (configuration not stated)	none
CCCOc1ccccc1NC(=O)CC1Nc2ccccc2NC1=O (configuration not stated)	Cruzain inh noDet 12.6µM
Cc1ccc(NC(=O)CSc2nn(-c3ccc(Cl)cc3)c(=S)s2)cc1S(=O)(=O)N(C)C	Cruzain inh noDet inconclusive
O=C(N/N=C/c1c[nH]c2ccccc12)c1cc(-c2ccccc2)n[nH]1	none
Cn1ccnc1SCC(=O)c1cc2ccccc2o1	Cruzain inh noDet 25µM
CCCCN(C)c1ncnc2c1cnn2-c1cccc(Cl)c1	none
COC(=O)[C@H]1C[C@@H]1[C@H](NS(=O)(=O)c1ccc(-c2ccccc2)cc1)c1ccccc1	none
CCOC(=O)c1cc(-c2ccc(N)cc2)sc1N	Cruzain inh noDet 31.6µM
O=C(COc1ccc(Br)cc1)Nc1ccc(-c2nnc(-c3ccco3)o2)cc1	Cruzain inh noDet 10µM
Cn1c(=O)c2c(-c3ccccc3)n(-c3cccc(C#N)c3)cc2n(C)c1=O	none
O=C1OCCN1C(=O)[C@H]1[C@H](c2ccc(F)cc2)C(c2cccc(Cl)c2)=NN1c1ccccc1	Cruzain inh noDet 20µM
Cc1ccc(NC(=O)CSc2ncc(S(=O)(=O)c3ccc(C(C)C)cc3)c(=O)[nH]2)cc1C	none
COc1ccccc1NC(=O)C1=C(C)Nc2nc(SCc3ccccc3)nn2C1c1ccccn1 (configuration not stated)	none
COc1ccc(Cn2c(SCc3ccccc3C)nc3cc(OC)c(OC)cc3c2=N)cc1	Cruzain inh Det 16µM, Cruzain inh noDet inconclusive
CC(C)(C)NC(=O)Cc1ccc(S(=O)(=O)N2CCCC2)s1	none
COc1ccc(C(=O)Nn2c(SCC(=O)c3ccccc3)nc3ccccc3c2=O)cc1	Cruzain inh noDet inconclusive
O=S(=O)(Nc1ccc2c(c1)nc1n2CCN(Cc2ccccc2)C1)c1ccc(Cl)cc1	Cruzain inh noDet 25µM
c1ccc(C2c3c(ccc4ccccc34)Oc3ncn4nc(-c5ccco5)nc4c32)cc1 (configuration not stated)	Cruzain inh noDet 3.2µM
CCC1CN(C(=O)N2CCC(C(=O)NCc3ccccc3F)CC2)c2ccccc2O1 (configuration not stated)	none
Cc1ccc(NC(=O)N2CC3CCCN3c3ccccc32)cc1C (configuration not stated)	Cruzain inh noDet inconclusive
CCN(CC)CCNC(=O)c1cc2c(=O)n(C)c3ccccc3c2n1C	none
COc1ccccc1CNc1cc(-c2ccccc2C(F)(F)F)ncn1	none
CC(C)C=O	none
CCC(c1nnnn1Cc1ccco1)N(Cc1ccccc1OC)Cc1cc2cc(C)ccc2[nH]c1=O (configuration not stated)	none
COc1cccc(/C=N/NC(=O)c2cc3cc([N+](=O)[O-])ccc3s2)c1O	Cruzain inh Det 3.5µM, Cruzain inh noDet 10µM
COc1c(OC(C)=O)ccc(/C=C/c2ccc3cccc(OCc4ccccc4)c3n2)c1[N+](=O)[O-]	Cruzain inh noDet 10µM
O=[N+]([O-])c1ccc(N/N=C/c2ccc[nH]2)cc1	Cruzain inh noDet 25µM
COCCNc1nc2c(S(=O)(=O)c3ccccc3)nnn2c2ccc(Cl)cc12	none
COc1cccc(Nc2nc(-c3ccc4c(c3)OCCO4)cs2)c1	Cruzain inh noDet 25.1µM
COC(=O)CN1C(=O)CSc2ccc(S(=O)(=O)Nc3c(C)cc(C)cc3C)cc21	none
Cc1ccc(S(=O)(=O)Nc2ccc3c(c2)c2c(n3S(=O)(=O)c3ccc(C)cc3)CCCC2=O)cc1	Cruzain inh noDet 7.9µM
COc1ccc(NC(=O)C2=C(C)Nc3nc(SCc4ccccc4C)nn3C2c2ccc(Br)cc2)cc1 (configuration not stated)	none
Cc1nn(C(=O)c2cccs2)c(C)c1CN1C(=O)c2ccccc2C1=O	Cruzain inh noDet 20µM
Cc1ccc(/C=N/Nc2nc3ccccc3[nH]2)s1	none
O=C(CSc1nnc(SCc2cccc3ccccc23)s1)c1ccc2c(c1)OCO2	Cruzain inh noDet 25.1µM
CCC(C)NC(=O)c1ccc2nc(Cc3ccccc3)oc2c1 (configuration not stated)	none
COc1ccc(NC(=O)CCC(=O)OC(C(=O)c2ccccc2)c2ccccc2)cc1 (configuration not stated)	none
Cc1ccc(CNc2ccc3c(c2)OCO3)cc1	Cruzain inh noDet 25.1µM
Cc1ccccc1CNC(=O)c1cnc2sc(N3CCOCC3)nn2c1=O	none
COc1ccc(CCNC(=O)C(=O)NCC(c2ccc3c(c2)OCO3)N2CCOCC2)cc1 (configuration not stated)	none
C/C(=N/NC(=O)c1cccs1)c1ccc(NC(=O)COc2ccc(Cl)cc2Cl)cc1	Cruzain inh noDet inconclusive
CCCN(CCC)CCNC(=O)c1cc2c(=O)n(C)c3ccccc3c2n1C	Cruzain inh Det 15.8µM, Cruzain inh noDet inconclusive
COc1ccc(CNC(=O)c2ccc3c(c2)NC(=O)C(CS(=O)(=O)Cc2ccccc2Cl)N3)cc1 (configuration not stated)	none
Clc1nc2ccccc2cc1/C=N/Nc1nc2ccccc2[nH]1	Cruzain inh Det 28µM, Cruzain inh noDet inconclusive
COc1ccc(OC)c(-n2cnnn2)c1	none
